Data reported in PubChem BioAssay.
For some assays here: Measured potencies and affinities stand elsewhere. Active and inactive are the calls of the source. Unless noted, no rule for the calls is given here.

What was measured:
[1] = antimalarial activity against Dd2 strain (AID 2302;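 active = growth inhibition above 50% at the single 2 µM test dose, taken to imply half-maximal potency below 2 µM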;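 also: 0% = DMSO untreated growth and 100% = chloroquine plus artemisinin killed control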); conditions: P. falciparum Dd2 in RBCs, LDH growth readout, 72 h; at 2 µM; stronger effect = higher value
[2] = HepG2 cytotoxicity, primary screen, cytotoxicity control for P. falciparum antimalarial project, cell-based, ATP luminescence (AID 2303;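 active = inhibition above 50%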;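 also: 0% = DMSO wells and 100% = digitonin-killed cells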); conditions: HepG2 viability, 24-48 h, at 10 µM, stronger effect = higher value
[3] = biological target: L-lactate dehydrogenase (Plasmodium falciparum (isolate CDC / Honduras)) (UniProt Q27743); test: PfLDH activity inhibition – cell lysate, 3D7 strain, counter-screen for P. falciparum growth inhibition project (AID 2304);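 also: 0% = vehicle and 100% = reference inhibitor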; conditions: P. falciparum 3D7 crude extract, LDH APAD/NBT absorbance; at 2 µM; stronger effect = higher value
Sequence of L-lactate dehydrogenase (Plasmodium falciparum (isolate CDC / Honduras)) (Q27743 whole entry, looked up): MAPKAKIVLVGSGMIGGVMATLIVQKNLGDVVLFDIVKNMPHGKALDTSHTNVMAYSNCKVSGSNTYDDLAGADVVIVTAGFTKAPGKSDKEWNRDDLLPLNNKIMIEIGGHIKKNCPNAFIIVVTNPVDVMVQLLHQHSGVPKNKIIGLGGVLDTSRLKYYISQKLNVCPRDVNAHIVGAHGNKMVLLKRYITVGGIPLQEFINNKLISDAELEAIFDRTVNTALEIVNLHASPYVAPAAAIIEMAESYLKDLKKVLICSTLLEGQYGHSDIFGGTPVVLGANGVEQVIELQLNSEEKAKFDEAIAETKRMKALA

[4] = inhibition of 3D7 malaria parasite growth – strain 3D7 (AID 2306);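 also: 0% = DMSO wells and 100% = chloroquine plus artemisinin control wells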; conditions: P. falciparum 3D7 erythrocytic growth, LDH absorbance, 72 h; at 2 µM; stronger effect = higher value
[5] = biological target: Calcium-dependent protein kinase 1 (Plasmodium falciparum (isolate 3D7)) (UniProt P62344); test: PfCDPK1 kinase inhibitors, biochemical, TCAMS library (AID 1159585; cut-off not given, nearly all actives have IC50 up to about 0.98 µM;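 also: inhibitors leave more ATP so luminescence rises with inhibition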); conditions: recombinant PfCDPK1, Kinase-Glo ATP depletion luminescence
Sequence of Calcium-dependent protein kinase 1 (Plasmodium falciparum (isolate 3D7)) (P62344 whole entry, looked up): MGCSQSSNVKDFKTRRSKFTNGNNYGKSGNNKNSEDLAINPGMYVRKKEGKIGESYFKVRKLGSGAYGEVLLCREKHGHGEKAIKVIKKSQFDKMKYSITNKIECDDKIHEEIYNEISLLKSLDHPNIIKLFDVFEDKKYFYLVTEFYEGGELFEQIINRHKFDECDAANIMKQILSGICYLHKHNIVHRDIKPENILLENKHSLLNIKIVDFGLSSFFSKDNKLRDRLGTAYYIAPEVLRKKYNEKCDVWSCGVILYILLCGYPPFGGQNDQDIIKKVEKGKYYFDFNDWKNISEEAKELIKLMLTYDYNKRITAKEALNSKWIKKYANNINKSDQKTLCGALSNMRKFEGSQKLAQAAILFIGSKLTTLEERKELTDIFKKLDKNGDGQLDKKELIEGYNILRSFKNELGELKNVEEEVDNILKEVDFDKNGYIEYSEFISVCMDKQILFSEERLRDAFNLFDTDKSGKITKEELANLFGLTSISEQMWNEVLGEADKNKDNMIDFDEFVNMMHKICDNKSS

[6] = biological target: Plasmodium falciparum protein kinase 6 (PK6, PF3D7_1337100) (UniProt Q8IDW1); test: PfPK6 kinase inhibitors, biochemical, TCAMS library (AID 1159586); conditions: recombinant PfPK6, Kinase-Glo ATP depletion luminescence
Sequence of Plasmodium falciparum protein kinase 6 (PK6, PF3D7_1337100) (Q8IDW1 1-305): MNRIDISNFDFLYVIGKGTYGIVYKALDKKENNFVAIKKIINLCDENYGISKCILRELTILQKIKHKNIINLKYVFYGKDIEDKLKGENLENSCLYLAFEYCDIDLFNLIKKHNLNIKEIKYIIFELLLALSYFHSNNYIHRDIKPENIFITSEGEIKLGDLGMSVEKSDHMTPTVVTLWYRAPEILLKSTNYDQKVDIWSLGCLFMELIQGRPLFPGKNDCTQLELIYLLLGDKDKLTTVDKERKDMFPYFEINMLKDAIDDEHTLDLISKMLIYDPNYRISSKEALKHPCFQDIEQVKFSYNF

[7] = biological target: Protein kinase 7 (PK7), Plasmodium falciparum 3D7 (PF3D7_0213400) (UniProt Q7YTF7); test: inhibition of Plasmodium PK7 catalytic activity – biochemical, TCAMS antimalarial set, Kinase-Glo luminescence (AID 1159587); conditions: recombinant PfPK7, Kinase-Glo ATP depletion luminescence
Sequence of Protein kinase 7 (PK7), Plasmodium falciparum 3D7 (PF3D7_0213400) (Q7YTF7 1-343): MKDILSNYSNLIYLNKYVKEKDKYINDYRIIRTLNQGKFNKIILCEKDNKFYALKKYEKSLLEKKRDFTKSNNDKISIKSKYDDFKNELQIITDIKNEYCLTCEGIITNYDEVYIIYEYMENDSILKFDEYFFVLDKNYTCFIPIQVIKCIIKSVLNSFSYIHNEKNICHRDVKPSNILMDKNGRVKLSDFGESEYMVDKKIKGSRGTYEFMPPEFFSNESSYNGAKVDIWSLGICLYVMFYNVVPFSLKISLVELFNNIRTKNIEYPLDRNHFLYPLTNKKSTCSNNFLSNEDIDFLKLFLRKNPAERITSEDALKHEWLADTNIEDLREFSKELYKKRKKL

[8] = biological target: Calcium-dependent protein kinase 4 (Plasmodium falciparum (isolate 3D7)) (UniProt Q8IBS5); test: PfCDPK4 kinase inhibitors, biochemical, TCAMS library (AID 1159588; cut-off not given, nearly all actives have IC50 up to about 0.91 µM); conditions: recombinant PfCDPK4, Kinase-Glo ATP depletion luminescence
Sequence of Calcium-dependent protein kinase 4 (Plasmodium falciparum (isolate 3D7)) (Q8IBS5 whole entry, looked up): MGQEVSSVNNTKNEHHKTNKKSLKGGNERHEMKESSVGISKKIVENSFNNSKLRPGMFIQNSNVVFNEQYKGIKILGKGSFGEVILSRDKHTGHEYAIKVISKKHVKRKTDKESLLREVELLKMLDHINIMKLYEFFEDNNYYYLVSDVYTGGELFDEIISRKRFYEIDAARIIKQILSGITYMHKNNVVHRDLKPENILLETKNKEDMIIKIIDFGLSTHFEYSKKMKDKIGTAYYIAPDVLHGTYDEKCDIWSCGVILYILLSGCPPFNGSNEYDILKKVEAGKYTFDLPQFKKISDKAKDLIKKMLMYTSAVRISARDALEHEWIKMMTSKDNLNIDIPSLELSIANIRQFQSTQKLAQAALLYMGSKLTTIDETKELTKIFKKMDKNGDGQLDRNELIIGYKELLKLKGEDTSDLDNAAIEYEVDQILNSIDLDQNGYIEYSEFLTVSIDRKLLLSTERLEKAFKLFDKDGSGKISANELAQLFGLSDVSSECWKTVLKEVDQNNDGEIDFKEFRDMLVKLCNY

COc1ccccc1CNC(=O)c1nn(-c2ccc(Cl)cc2)c(=O)c2ccccc12
active: growth inhibition [1] 80% | growth inhibition [4] 101%
inactive: inhibition [2] -2% | inhibition [3] 6% | outcome [5] | outcome [6] | outcome [7] | outcome [8]

O=C(c1ccc(-c2ccc(-c3nc4ccccc4[nH]3)s2)cc1)N1CCCCC1CN1CCC(O)C1 (stereo unspecified)
inactive: inhibition [2] 18% | inhibition [3] 2% | outcome [5] | outcome [6] | outcome [7] | outcome [8]
active: growth inhibition [1] 55% | growth inhibition [4] 84%

O=C(/C=C/c1ccc(Cl)c(Cl)c1)NCCCCCCN1CCN(C(=O)Nc2ccc(F)c(Cl)c2)CC1
inactive: growth inhibition [1] 2% | inhibition [2] 40% | inhibition [3] -7% | outcome [5] | outcome [6] | outcome [7] | outcome [8]
active: growth inhibition [4] 86%

Cc1ccc(/C=C/C(=O)NC2CCC(N3CCC(c4ccccc4C)CC3)CC2)cc1F (stereo unspecified)
inactive: growth inhibition [1] 18% | inhibition [3] 2% | outcome [5] | outcome [6] | outcome [7] | outcome [8]
active: inhibition [2] 51% | growth inhibition [4] 96%

Cc1ccccc1OCC(=O)Nc1ccc(-c2nc3cc4ccccc4cc3[nH]2)cc1
inactive: inhibition [2] 24% | inhibition [3] 2% | outcome [5] | outcome [6] | outcome [7] | outcome [8]
active: growth inhibition [1] 51% | growth inhibition [4] 102%

COc1ccc(-c2ccc(NC(=O)c3cccc(Cl)c3)cc2)cc1CNC(C)C
active: growth inhibition [1] 88% | growth inhibition [4] 100%
inactive: inhibition [2] 26% | inhibition [3] 1% | outcome [5] | outcome [6] | outcome [7] | outcome [8]

CCC(CC)n1c(COC)cc2c3c(N)nc(N)nc3ccc21
inactive: growth inhibition [1] 0% | inhibition [3] -4% | outcome [5] | outcome [6] | outcome [7] | outcome [8]
active: inhibition [2] 71% | growth inhibition [4] 95%

COc1ccc(C2CC(c3cccs3)=NN2C(=O)CNc2ccccc2F)cc1OC (stereo unspecified)
active: growth inhibition [4] 87%
inactive: growth inhibition [1] 45% | inhibition [2] 11% | inhibition [3] 2% | outcome [5] | outcome [6] | outcome [7] | outcome [8]

O=C(Nc1cc(C(F)(F)F)ccc1-n1cncn1)C1(c2ccccc2)CC1
active: growth inhibition [1] 100% | growth inhibition [4] 100%
inactive: inhibition [2] 11% | inhibition [3] 3% | outcome [5] | outcome [6] | outcome [7] | outcome [8]

Nc1nc(N)c2c(ccc3c2ccn3Cc2ccccc2)n1
active: growth inhibition [1] 94% | inhibition [2] 64% | growth inhibition [4] 96%
inactive: inhibition [3] -8% | outcome [5] | outcome [6] | outcome [7] | outcome [8]

COc1cccc(NC(=O)CSc2nc(-c3ccccc3Cl)ns2)c1
active: growth inhibition [1] 100% | growth inhibition [4] 99%
inactive: inhibition [2] 7% | inhibition [3] 2% | outcome [5] | outcome [6] | outcome [7] | outcome [8]

O=c1ccc2ccc(F)c3c2n1CC3CN1CCC(NCc2cccc(-c3ccccc3F)c2)CC1 (stereo unspecified)
active: growth inhibition [4] 100%
inactive: growth inhibition [1] 6% | inhibition [2] 29% | inhibition [3] -1% | outcome [5] | outcome [6] | outcome [7] | outcome [8]

CCCc1ccc(NC(=O)c2ccc(CN3CCCN(CC4CCCCC4)CC3)cc2)cc1
active: growth inhibition [4] 95%
inactive: growth inhibition [1] 41% | inhibition [2] 49% | inhibition [3] -7% | outcome [5] | outcome [6] | outcome [7] | outcome [8]

O=C(/C=C/c1ccc(Cl)c(Cl)c1)NCCCCCN1CCC(C(=O)Nc2ccc3c(c2)OCO3)CC1
active: growth inhibition [4] 92%
inactive: growth inhibition [1] -3% | inhibition [2] 18% | inhibition [3] 4% | outcome [5] | outcome [6] | outcome [7] | outcome [8]

CC1(C)N=C(N)N=C(N)N1OCCc1ccc(N)cc1
inactive: inhibition [3] -6% | outcome [5] | outcome [6] | outcome [7] | outcome [8]
active: growth inhibition [1] 95% | inhibition [2] 65% | growth inhibition [4] 93%

COc1cccc(-c2ccc(O)c(CNCCc3cccc(F)c3)c2)n1
inactive: inhibition [2] -14% | inhibition [3] 0% | outcome [5] | outcome [6] | outcome [7] | outcome [8]
active: growth inhibition [1] 67% | growth inhibition [4] 96%

O=S(=O)(c1cccc(Cl)c1F)N(CCC(O)(C(F)(F)F)C(F)(F)F)Cc1cccc(O)c1
inactive: inhibition [2] -5% | inhibition [3] 0% | outcome [5] | outcome [6] | outcome [7] | outcome [8]
active: growth inhibition [1] 86% | growth inhibition [4] 100%

CC(C)CCN1CCCN(Cc2cccc(C(=O)Nc3ccc(C(C)(C)C)cc3)c2)CC1
inactive: growth inhibition [1] 1% | inhibition [2] 33% | inhibition [3] -5% | outcome [5] | outcome [6] | outcome [7] | outcome [8]
active: growth inhibition [4] 85%

COc1ccc(Cc2cnc3nc(N)nc(N)c3c2C)cc1
inactive: inhibition [3] -2% | outcome [5] | outcome [6] | outcome [7] | outcome [8]
active: growth inhibition [1] 96% | inhibition [2] 65% | growth inhibition [4] 90%

N[C@@H](Cc1ccc(O)cc1)C(=O)NC(c1ccccc1)c1c(O)ccc2ccccc12 (stereo partly specified)
inactive: inhibition [2] 6% | inhibition [3] 2% | outcome [5] | outcome [6] | outcome [7] | outcome [8]
active: growth inhibition [1] 95% | growth inhibition [4] 95%

COc1ccc(-c2cccc(NC(=O)c3cccc(C#N)c3)c2)cc1CN1CCCC1
active: growth inhibition [4] 98%
inactive: growth inhibition [1] 32% | inhibition [2] 28% | inhibition [3] -4% | outcome [5] | outcome [6] | outcome [7] | outcome [8]

O=C(/C=C/c1ccc(Cl)c(Cl)c1)NCCCCCN1CCC(C(=O)Nc2ccc(Cl)c(Cl)c2)CC1
active: inhibition [2] 73% | growth inhibition [4] 98%
inactive: growth inhibition [1] 0% | inhibition [3] -2% | outcome [5] | outcome [6] | outcome [7] | outcome [8]

CCOC(=O)NC1=NC(C)(C)N(OCCCOc2ccc(C)cc2C)C(NC(=O)OCC)=N1
active: growth inhibition [1] 98% | inhibition [2] 63% | growth inhibition [4] 95%
inactive: inhibition [3] 7% | outcome [5] | outcome [6] | outcome [7] | outcome [8]

CN(C)C(CNC(=O)c1cc(-c2ccncc2)c(-c2ccc(NC(=O)Nc3cccc(F)c3)cc2)o1)c1ccccc1 (stereo unspecified)
inactive: inhibition [2] 11% | inhibition [3] 3% | outcome [5] | outcome [6] | outcome [7] | outcome [8]
active: growth inhibition [1] 99% | growth inhibition [4] 100%

CNC(=O)C1Cc2c([nH]c3ccc(Br)cc23)C2(CCN(CCc3ccccc3)CC2)N1 (stereo unspecified)
inactive: inhibition [2] 15% | inhibition [3] -2% | outcome [5] | outcome [6] | outcome [7] | outcome [8]
active: growth inhibition [1] 60% | growth inhibition [4] 101%

OCC1CCN(Cc2ccc(-c3cccc(-c4nc5ccccc5[nH]4)c3)cc2)CC1
inactive: growth inhibition [1] 6% | inhibition [2] 21% | inhibition [3] -1% | outcome [5] | outcome [6] | outcome [7] | outcome [8]
active: growth inhibition [4] 101%

CCCCCN1CCCC(NS(=O)(=O)c2ccc(C(=O)Nc3ccc(C(F)(F)F)cc3)cc2)C1 (stereo unspecified)
active: growth inhibition [4] 98%
inactive: growth inhibition [1] 20% | inhibition [2] 41% | inhibition [3] 4% | outcome [5] | outcome [6] | outcome [7] | outcome [8]

O=C(Nc1ccc(F)c(F)c1)c1ccc(CN2CCCN(Cc3cccc(F)c3)CC2)cc1
inactive: growth inhibition [1] 12% | inhibition [3] -6% | outcome [5] | outcome [6] | outcome [7] | outcome [8]
active: inhibition [2] 51% | growth inhibition [4] 83%

Cc1ccc2[nH]c3ccccc3c(=O)c2c1
inactive: inhibition [2] -4% | inhibition [3] -1% | outcome [5] | outcome [6] | outcome [7] | outcome [8]
active: growth inhibition [1] 74% | growth inhibition [4] 93%

CN1CCN(CCCN(Cc2ccc(-c3ccc(CNCc4ccc5c(c4)OCO5)cc3)cc2)C(=O)Nc2ccccc2)CC1
inactive: inhibition [2] 36% | inhibition [3] -3% | outcome [5] | outcome [6] | outcome [7] | outcome [8]
active: growth inhibition [1] 77% | growth inhibition [4] 94%

C/C=C/COc1ccc(-c2c(C)[nH]c(C)c(Cl)c2=O)cc1
active: growth inhibition [1] 97% | growth inhibition [4] 97%
inactive: inhibition [2] 0% | inhibition [3] 2% | outcome [5] | outcome [6] | outcome [7] | outcome [8]

O=C(Nc1ccc(N2CCN(Cc3c[nH]c4cc(F)ccc34)CC2)cc1)c1ccccc1-c1ccc(C(F)(F)F)cc1
inactive: growth inhibition [1] 7% | inhibition [2] 20% | inhibition [3] 9% | outcome [5] | outcome [6] | outcome [7] | outcome [8]
active: growth inhibition [4] 85%

Cc1ccc(NC(=O)c2ccc3ncccc3c2)cc1OC1CCN(CCC(C)C)C1 (stereo unspecified)
inactive: inhibition [2] 5% | inhibition [3] -4% | outcome [5] | outcome [6] | outcome [7] | outcome [8]
active: growth inhibition [1] 62% | growth inhibition [4] 98%

CNc1ccc(CNCc2cccc(-c3ccc(-c4nc5ccc(C(F)(F)F)cc5[nH]4)cc3)c2)cc1
inactive: inhibition [2] 21% | inhibition [3] 0% | outcome [5] | outcome [6] | outcome [7] | outcome [8]
active: growth inhibition [1] 100% | growth inhibition [4] 101%

COCCNCc1ccc(-c2ccc3c(Nc4ccc(Cl)cc4F)ccnc3c2)o1
inactive: inhibition [2] 15% | inhibition [3] -2% | outcome [5] | outcome [6] | outcome [7] | outcome [8]
active: growth inhibition [1] 100% | growth inhibition [4] 100%

CC(=O)Nc1cc(C(=O)Nc2ccc(C3=NCCN3)cc2)ccc1C(=O)Nc1ccc(C2=NCCN2)cc1
inactive: inhibition [2] 12% | inhibition [3] -3% | outcome [5] | outcome [6] | outcome [7] | outcome [8]
active: growth inhibition [1] 92% | growth inhibition [4] 96%

Cc1ccnc(NC(c2cccc(OCc3ccccc3)c2)c2ccc3cccnc3c2O)c1 (stereo unspecified)
active: growth inhibition [1] 88% | growth inhibition [4] 95%
inactive: inhibition [2] 26% | inhibition [3] -2% | outcome [5] | outcome [6] | outcome [7] | outcome [8]
